Autofluor counter: flagged as autofluorescent in microsphere protease counterscreen; compound autofluorescence counterscreen, microsphere flow cytometry; active compounds read high; fluorescence intensity (concentration not given with the values); 3.1% of 360,000 active; in the data active = fluorescence intensity above about 16000; inconclusive = no clear call, values can overlap the other calls
BoNT A protease: inhibitors of Botulinum neurotoxin A light chain protease | 0.17% of 360,000 active | inhibition, % at 10 µM | multiplex microsphere protease substrate cleavage, flow cytometry
Anthrax LF prot: anthrax lethal factor protease inhibition; 0.12% of 360,000 active; inhibition, % at 10 µM; P15917; AID 588501; multiplex microsphere protease cleavage assay, LF
BoNT-F LC inh: inhibitors of Botulinum neurotoxin F light chain protease. Multiplex microsphere protease cleavage assay, flow cytometry. inhibition, % at 10 µM. 0.22% of 360,000 active. AID 588497; in the data active = inhibition above about 35%, passing the limit was not always enough; inconclusive = no clear call, values can overlap the other calls
Numbers stand for hits; . = inactive; ? = inconclusive. A selection: hits, their analogues and other compounds. The true share with any hit is near 3.5%. Rule as the data show it, unless noted: active = inhibition above about 30%; inconclusive = no clear call, values can overlap the other calls; inactive = below that.

SMILES | Autofluor counter | BoNT A protease | Anthrax LF prot | BoNT-F LC inh
CCOC(=O)c1ccc(S(=O)(=O)N2CCN(S(=O)(=O)CC)CC2)cc1 | . | . | . | .
Cc1nn(Cc2ccccc2)c(C)c1NC(=O)c1cc(-c2cccs2)on1 | 16449 | . | . | .
COc1ccccc1NC(=O)CNS(=O)(=O)c1ccccc1 | 21927 | ? | . | .
COc1ccc(NC(=O)c2ccccc2O)c(OC)c1 | 18765 | . | . | .
CCOC(=O)c1cnc(-n2nc(C)cc2C)nc1NCCO | 22604 | . | . | .
COc1cc(C2C(C#N)=C(N)Oc3cc(C)n(CCc4ccccc4)c(=O)c32)cc2c1OCO2 (stereo not drawn) | . | . | . | .
Cc1ccccc1Cn1nc(C)c(NC(=O)c2noc3c2CC(C(C)(C)C)CC3)c1C (stereo not drawn) | . | . | . | .
CCOc1cccc2cc(-c3csc(NC(=O)CCC(=O)N4CCC(C)CC4)n3)c(=O)oc12 | 22950 | . | . | .
COCCn1c(=S)[nH]c2cc(C(=O)N3CCN(C4CCCCC4)CC3)ccc2c1=O | . | . | . | .
O=C(NCc1cccc(Cl)c1)c1ccc2c(c1)OCO2 | 21016 | ? | . | .
O=C(CSc1nn(-c2ccccc2)c(=S)s1)Nn1cnnc1 | . | . | . | .
Cc1ccccc1N(CC(=O)NCC1CCCO1)C(=O)CNS(=O)(=O)c1ccc(F)cc1 (stereo not drawn) | . | . | . | .
COC(=O)CC1(c2ccc(OC)cc2)C(=O)c2ccccc2C1=O | . | ? | . | ?
CCCn1c(-c2cccnc2Cl)nc2cc(Cl)c(Cl)cc21 | 21449 | . | . | .
c1coc(Cn2c(SCc3nc4ccccc4[nH]3)nnc2-c2cccs2)c1 | 18667 | . | . | .
COc1ccccc1C(=O)NNC(=O)c1ccc(NC(=O)C(C)C)cc1 | . | . | . | .
CCCc1nnc(NC(=O)c2cccc(OC)c2)s1 | 21067 | ? | . | .
Brc1ccc(Oc2ncc(CN3CCOCC3)s2)cc1 | 18177 | ? | . | .
CCNc1nc(NC(C)C)nc(NS(=O)(=O)c2ccc(N)cc2)n1 | 17274 | . | . | .
O=C(CN1C(=O)COc2ccccc21)NCCCN1CCN(c2ccccc2F)CC1 | . | . | . | .
O=S1(=O)NC(=NCc2ccccc2)c2ccccc21 | 19517 | ? | . | .
CC(OC(=O)c1cc(=O)[nH]c2ccccc12)C(=O)NC1CCCC1 (stereo not drawn) | . | . | . | .
c1ccc(OCc2nc3ccccc3[nH]2)cc1 | 22117 | . | . | .
Cc1cc(O)c(C(C)C)cc1NC1=NS(=O)(=O)c2ccccc21 | 16315 | . | . | .
CCOC(=O)CNc1c(-c2ccc(O)cc2)nc2ccc(Cl)cn12 | 23767 | . | . | .
SMILES | Autofluor counter | BoNT A protease | Anthrax LF prot | BoNT-F LC inh
CCOC(=O)C1CCN(C(=O)c2cccc(S(=O)(=O)N3CCCc4ccccc43)c2)CC1 | . | . | . | .
COc1ccccc1NC(=O)CSc1nc(C)c2c(c1C#N)CCCC2 | 23495 | . | . | .
CCN(CC)C(=O)C1=C(C)N(CCC2=CCCCC2)C(=O)C(CC(=O)NCCCN(C)C)C1 (stereo not drawn) | . | . | . | .
Cc1cc(NO)nc(-c2ccc(Br)cc2)n1 | 24290 | . | . | .
CN(C)S(=O)(=O)c1ccc(N2CCCC2)c(C(=O)N2CCN(S(=O)(=O)c3ccccc3F)CC2)c1 | ? | . | . | .
O=C(Cn1cncn1)NCc1ccccc1Br | 20396 | ? | . | .
CN1CCCC(C#CC(O)(c2ccccc2)c2ccccc2)C1 (stereo not drawn) | . | . | . | .
CC(C(=O)Nc1ccccc1C(=O)N1CCCC1)n1nnc2ccccc21 (stereo not drawn) | 21214 | . | . | .
O=C(CC12CC3CC(CC(C3)C1)C2)N1CCN(S(=O)(=O)c2cccs2)CC1 | . | . | . | .
C=CCNC(=S)N/N=C/c1ccc(OCc2ccccc2Cl)cc1 | 19727 | . | . | .
CC(=O)NC(C)C(c1cccs1)N1CCN(c2ccccc2)CC1 (stereo not drawn) | 16460 | ? | . | .
Cc1nnc(SCC(=O)NC23CC4CC(CC(C4)C2)C3)n(N)c1=O | . | . | . | .
CC[C@]12c3[nH]c4ccc(OC)cc4c3CCN1C(=O)C(CC(=O)NCc1ccco1)C[C@@H]2C(=O)N1CCN(C(=O)c2ccco2)CC1 (stereo partly drawn) | . | . | . | .
COc1cccc(OC)c1OCCCOc1c(OC)cccc1OC | . | . | . | .
CCNC(=O)CC1SC(=Nc2cccc(Cl)c2C)N(C)C1=O (stereo not drawn) | 16300 | . | . | .
CCOC(=O)c1cc(NC(=O)C2C3CCC(O3)C2C(=O)O)cc(C(=O)OCC)c1 (stereo not drawn) | 23079 | . | . | .
Cc1cccc(OC(=O)CN2C(=O)C3C4CCC(C4)C3C2=O)c1C (stereo not drawn) | 23771 | . | . | .
OCC[C@@H]1C[C@@H](O)[C@H](O)[C@@]2(CCCc3ccccc3O2)O1 | . | . | . | .

Screens: PubChem, NMMLSC
